Data reported in PubChem BioAssay AID652054 (National Center for Advancing Translational Sciences (NCATS), 2013).
The whole screen tested about 360,000 compounds, of which about 9,100 (2.5%) were called active. Roughly 4% stayed inconclusive and do not appear here. Cut-off read from the data, not from the text of the source: active = max response below about -50%; inconclusive = no clear call, values can overlap the other calls; inactive = above that. What follows is part of a selection rich in actives, with near analogues and random picks from the rest.
% is set by controls: 0 for no effect and ±100 for the full control effect.

These compounds were tested against D(3) dopamine receptor (Homo sapiens) (UniProt P35462) (assay: qHTS of D3 Dopamine Receptor Antagonist: qHTS). Conditions: D3R cells, DiscoveRx beta-arrestin luminescence, antagonist mode; hits give low values.
Chain of D(3) dopamine receptor (Homo sapiens) (P35462 whole entry, looked up): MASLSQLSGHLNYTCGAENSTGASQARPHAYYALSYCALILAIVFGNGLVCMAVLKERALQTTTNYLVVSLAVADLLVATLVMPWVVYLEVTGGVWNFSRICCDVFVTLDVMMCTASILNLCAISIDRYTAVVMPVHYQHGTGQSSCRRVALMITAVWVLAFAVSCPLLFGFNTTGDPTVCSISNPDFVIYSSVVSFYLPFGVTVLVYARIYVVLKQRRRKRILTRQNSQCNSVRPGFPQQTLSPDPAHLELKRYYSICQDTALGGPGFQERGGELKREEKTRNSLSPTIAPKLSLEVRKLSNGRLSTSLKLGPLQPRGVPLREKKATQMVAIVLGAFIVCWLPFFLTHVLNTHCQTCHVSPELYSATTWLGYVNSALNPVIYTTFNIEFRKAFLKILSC
Summary of the method: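 Cells plated overnight at 1500 cells/well, then exposed to library compounds with dopamine controls for 90 minutes at 37 degrees C. DiscoveRx reagent added for 30–60 minutes at room temperature; luminescence read, quantitative HTS format.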
`CCc1nc2c(OCc3cccc(OC)c3)cccn2c1N(C)C(=O)C(C)C` was tested, and the max response, negative = inhibition was 10.3% (inactive). In the case of `CCOC(=O)C1CCN(C(c2cc3cc(C)cc(C)c3[nH]c2=O)c2nnnn2C2CCCCC2)CC1` (stereo unspecified), the max response, negative = inhibition is reported as 18.8% (inactive). In the case of `CCc1cccc(C)c1NC(=O)COC(=O)Cc1ccsc1`, the max response, negative = inhibition is reported as -57.7% (active). In the case of `COc1cccc(C(O)c2nc(-c3ccc(C)c(C)c3)cs2)c1` (stereo unspecified), the max response, negative = inhibition is reported as 0% (inactive). With `CCC1NC(=O)c2cccnc2-n2c1nc1ccc(C)cc1c2=O` (stereo unspecified) the max response, negative = inhibition was 16.9% (inactive). With `Cc1ccc(/C=N/NC(=O)C2=NNC(c3ccccc3)(c3ccccc3)C2)c(O)c1` the max response, negative = inhibition was 15.1% (inactive). In the case of `COCCCNCC(=O)Nc1sc(C)c(C)c1C(=O)OC`, the max response, negative = inhibition is reported as -52.8% (active). `Cc1ccc(C(=O)NC2CC(C)(C)NC(C)(C)C2)c(C)c1` was tested, and the max response, negative = inhibition was 39.4% (inactive). `COc1ccc(C(=O)N2CCCCC2c2cc(C(=O)Nc3ccc(F)c(Cl)c3)no2)cc1` (stereo unspecified) was tested, and the max response, negative = inhibition was -6.17% (inactive). For `CC1(C(=O)NCCc2c[nH]c3ccccc23)C=CC2(CCCCC2)N1C(=O)c1ccccc1` (stereo unspecified), the max response, negative = inhibition was 45.7% (inactive). In the case of `O=C(CN1CCCCCC1)Nc1ccc(Br)cc1Br`, the max response, negative = inhibition is reported as -12.8% (inactive). `Cc1ccccc1C#CC1=CC(=O)CC(C)(C)C1` was tested, and the max response, negative = inhibition was -9.95% (inactive). In the case of `Cc1ccc(-c2nnc(SCC(=O)N/N=C/c3cccs3)n2-c2ccc(C)cc2)cc1`, the max response, negative = inhibition is reported as 11.6% (inactive). For `COc1cccc(-c2cnc(C(O)c3ccccc3OC)[nH]2)c1` (stereo unspecified), the max response, negative = inhibition was 0% (inactive). In the case of `COc1ccc([C@@H]2[C@@H]3C(=O)N(C(C)(C)C)C(=O)[C@@H]3[C@]3(Cc4ccccc4)C(=O)N(c4cccc(Br)c4)C(=O)N23)cc1`, the max response, negative = inhibition is reported as 8.03% (inactive). In the case of `O=C(NCc1ccc2c(c1)OCO2)C12CC3CC(CC(C3)C1)C2`, the max response, negative = inhibition is reported as 10.5% (inactive). `O=S1(=O)CC(N2CCC(Cc3ccccc3)CC2)CN1Cc1ccccc1` (stereo unspecified) was tested, and the max response, negative = inhibition was -2.05% (inactive). `O=C(NCC(F)(F)F)c1ccc(S(=O)(=O)NCCc2ccc3c(c2)OCCO3)cc1` was tested, and the max response, negative = inhibition was 18.6% (inactive). With `Nc1ncnc2c1ncn2[C@@H]1O[C@H](C(=O)N2CCCN(Cc3ccccc3F)CC2)[C@@H](O)[C@H]1O` the max response, negative = inhibition was 15% (inactive). `COc1ccc(Nc2oc(-c3ccccc3Cl)nc2C#N)cc1` was tested, and the max response, negative = inhibition was -54.1% (active). For `Cc1ccc2sc(N(CCN(C)C)C(=O)/C=C/c3cccs3)nc2c1C`, the max response, negative = inhibition was -69.2% (active). With `Cc1ccc(Cn2cc(CN3CC(N4CCN(C)CC4)CS3(=O)=O)nn2)cc1` (stereo unspecified) the max response, negative = inhibition was -6.65% (inactive). For `CC(=O)N1Cc2cc(C(=O)NCc3cccc(F)c3)nc(-c3cccc(C4=CCCC4)c3)c2[C@H]1CCO`, the max response, negative = inhibition was 4.11% (inactive). With `CCCCC[C@@H]1C=C(C(=O)OCC)[C@H](c2ccccc2)N1S(=O)(=O)c1ccc(C)cc1` the max response, negative = inhibition was 0% (inactive). With `CC(C)c1cc(C(=O)N(C)C2CCCN(Cc3ccccc3F)C2)n(C)n1` (stereo unspecified) the max response, negative = inhibition was -9.14% (inactive). For `CCOC(=O)N1CCN(S(=O)(=O)c2ccc(Br)cc2)CC1`, the max response, negative = inhibition was 8.1% (inactive). With `O=S1(=O)CC(N2CCN(c3ccccn3)CC2)CN1Cc1ccc(F)cc1` (stereo unspecified) the max response, negative = inhibition was 7.7% (inactive). For `CCN(CC)CCCNC(=O)c1cc2c(=O)[nH]c3ccc(C)cc3c2s1`, the max response, negative = inhibition was -89.2% (active). For `Cc1ccc(-c2nc3ccc(Br)cn3c2Cc2ccccc2C(F)(F)F)cc1`, the max response, negative = inhibition was -15% (inactive). For `CCCCOCCCNC(=O)C[C@@H]1C[C@@]2(C(=O)OC)CCCCC=C2N(CCC2=CCCCC2)C1=O`, the max response, negative = inhibition was 0% (inactive). For `CCCCC(=O)N(C)c1c(CC)nc2c(OCc3ccc(Cl)cc3Cl)cccn12`, the max response, negative = inhibition was -63.9% (active). With `CC1CN(C(=O)CCC(=O)NCc2cccnc2)c2ccccc2O1` (stereo unspecified) the max response, negative = inhibition was -17.6% (inactive). For `CC(=O)NCc1ccc(S(=O)(=O)NC2CCN(Cc3ccccc3)CC2)cc1`, the max response, negative = inhibition was -11.1% (inactive). For `O=C(N/N=C/c1ccoc1)c1ccc(Cl)cc1Cl`, the max response, negative = inhibition was 9.92% (inactive). With `COc1cc(C)c(C)cc1S(=O)(=O)N1CCCc2ccccc21` the max response, negative = inhibition was -64.6% (active). With `CCOC(=O)[C@]12CCC=C1N(Cc1ccco1)C(=O)[C@H](CC(=O)N1CCSCC1)C2` the max response, negative = inhibition was 2.85% (inactive). `CN(C)CCCn1c(=O)n(Cc2ccccc2)c(=O)c2c3c(sc21)CCCCC3` was tested, and the max response, negative = inhibition was -52.1% (active). With `COc1cc2c(cc1OC)C(C(C)C)=NC(C)(C)C2` the max response, negative = inhibition was -19.9% (inactive). `COc1ccccc1/C=C/C=N/n1c(-c2ccc(Cl)cc2Cl)n[nH]c1=S` was tested, and the max response, negative = inhibition was 13.4% (inactive). With `O=C(NC1=CC(=O)c2ccccc2C1=O)c1ccccc1` the max response, negative = inhibition was -88.8% (active). `CNc1cc(-c2c(OC)cccc2OC)ncn1` was tested, and the max response, negative = inhibition was -17.3% (inactive). `COc1cc(CC(=O)NCc2cccs2)cc(OC)c1OC` was tested, and the max response, negative = inhibition was -6.25% (inactive). With `C[C@H]1CN([C@@H](C)CO)C(=O)CCCn2nncc2CO[C@@H]1CN(C)S(=O)(=O)c1cccc(C#N)c1` the max response, negative = inhibition was 12.3% (inactive). With `CCc1ccc(-c2nnn(Cc3nc4ccccc4s3)n2)cc1` the max response, negative = inhibition was 12.9% (inactive). For `O=S1(=O)CCN(Cc2ccccc2)CC1`, the max response, negative = inhibition was -8.1% (inactive). In the case of `CC(=O)c1ccc(Nc2nc(C(N)c3ccccc3Cl)cs2)cc1` (stereo unspecified), the max response, negative = inhibition is reported as 0% (inactive). With `CCN1CCN(C(=O)c2ccccc2N(C)S(=O)(=O)c2ccc(C)cc2)CC1` the max response, negative = inhibition was -77.3% (active). For `CCCCN(Cc1ccccc1)C(=O)C1CCN(Cc2sccc2C)CC1`, the max response, negative = inhibition was -66.6% (active). For `O=C(Nc1cccc(C(=O)O)c1)/C(=C\c1ccccc1)NC(=O)c1ccc(Br)o1`, the max response, negative = inhibition was -22% (inactive). In the case of `c1ccc2cc(OCCN3CCCC3)ccc2c1`, the max response, negative = inhibition is reported as -61.2% (active). In the case of `CC1(Oc2cccc(F)c2)CCN(Cc2ccccc2OC(F)F)C1` (stereo unspecified), the max response, negative = inhibition is reported as -21.8% (inactive). `O=C(NCC1CCC(C(=O)O)CC1)OCc1ccccc1` (stereo unspecified) was tested, and the max response, negative = inhibition was 22% (inactive). `OC[C@@H]1CN(Cc2ccc(Cl)cc2)C[C@H](n2cnc3c(NCc4ccncc4)ncnc32)O1` was tested, and the max response, negative = inhibition was 17.2% (inactive). For `S=c1[nH]nc(-c2ccc(Cl)cc2)n1CC1CCCO1` (stereo unspecified), the max response, negative = inhibition was -72% (active). `CCNC(=O)C1(C)CCCN(C(=O)c2ccc3ccccc3n2)C1` (stereo unspecified) was tested, and the max response, negative = inhibition was 0% (inactive). For `CCOc1ccc(NC(=O)N2CCN(CC)CC2)cc1`, the max response, negative = inhibition was 6.64% (inactive). For `CCC(=O)c1ccc(OCC(=O)N(CC)CC2COc3ccccc3O2)cc1` (stereo unspecified), the max response, negative = inhibition was 10.7% (inactive). `C=C1C(=O)OC2C1CCC(C)=CCCC1(C)OC21` (stereo unspecified) was tested, and the max response, negative = inhibition was -90% (active). With `CSc1ncnc2c1ncn2CCCNCc1ccco1` the max response, negative = inhibition was 0.282% (inactive). `CCCNC(=O)C1(C)CCN(C(=O)c2cc(F)ccc2C)C1` (stereo unspecified) was tested, and the max response, negative = inhibition was -11.8% (inactive). For `COc1ccc(-c2cc(NC(C)=O)c3ncc(-c4cc(OC)c(OC)c(OC)c4)n3c2)cn1`, the max response, negative = inhibition was 30.1% (inactive). In the case of `CCCNC(=O)C1CC(=O)N(c2ccc(OCc3ccccc3)cc2)C1` (stereo unspecified), the max response, negative = inhibition is reported as 0% (inactive). With `CCN1CCCC1CNC(=O)c1ccc2c(c1)NC(=O)/C(=C\c1ccccc1F)S2` (stereo unspecified) the max response, negative = inhibition was -21.4% (inactive). In the case of `S=C1Nc2cc(Cl)ccc2Sc2ccccc21`, the max response, negative = inhibition is reported as 4.03% (inactive). In the case of `COc1ccccc1NC(=O)C1CCN(C(=O)c2ccc(C(C)(C)C)cc2)CC1`, the max response, negative = inhibition is reported as -52% (active). For `O=C(Nc1ccc(CSc2ccccc2)cc1)c1ccc(CN2CCOCC2)cc1`, the max response, negative = inhibition was 2.28% (inactive). In the case of `COCCCNc1ccn2nc(-c3ccc(CC(C)C)cc3)cc2n1`, the max response, negative = inhibition is reported as 31.5% (inactive). For `COc1ccccc1C(=O)NCCC(=O)NC1=NCCS1`, the max response, negative = inhibition was 0% (inactive). `O=C(Nc1ccc2c(c1)OCCO2)C1c2ccccc2OCC(=O)N1Cc1ccccn1` (stereo unspecified) was tested, and the max response, negative = inhibition was 33.3% (inactive). In the case of `CC(C)C[C@@H]1COc2cc(N3CCC[C@@H]3CO)ccc2S(=O)(=O)N1`, the max response, negative = inhibition is reported as 18.9% (inactive). In the case of `COc1ccc(-c2cc3c(c4c2ccn4C)C2CCC3C2)cn1` (stereo unspecified), the max response, negative = inhibition is reported as 12.4% (inactive). In the case of `COc1cccc(CC2(CO)CCCN(Cc3ccc(OC(F)F)cc3)C2)c1` (stereo unspecified), the max response, negative = inhibition is reported as 8.8% (inactive). `COC(=O)c1[nH]c2ccccc2c1NC(=O)CN1CCCc2ccccc21` was tested, and the max response, negative = inhibition was 9.03% (inactive). With `CCOC(=O)c1c(C)[nH]c(C)c1C(=O)COC(=O)/C=C/c1cccc([N+](=O)[O-])c1` the max response, negative = inhibition was 19.7% (inactive). For `CCOc1ccc(S(=O)(=O)NCCC(=O)NCC2CCCO2)cc1` (stereo unspecified), the max response, negative = inhibition was 20.2% (inactive). With `COc1ccc(-c2coc3c(C(=O)NC(C)C)cccc23)c(C)c1` the max response, negative = inhibition was 71.6% (inactive). For `COC(=O)[C@@]12C[C@@H](CC(=O)NCCCCc3ccccc3)C(=O)N(CCc3ccc(OC)c(OC)c3)C1=CCC(C)(C)C2`, the max response, negative = inhibition was -7.78% (inactive). With `CC(=O)c1c(C)[nH]c(C(=O)NCCCN2CCCC2)c1C` the max response, negative = inhibition was 11.6% (inactive). For `COc1ccc(-n2nnc3c(=O)n(CC(=O)N4CCC(Cc5ccccc5)CC4)cnc32)cc1`, the max response, negative = inhibition was -29.9% (inactive). For `Cc1cc(C)n(-c2ccc3nncn3n2)n1`, the max response, negative = inhibition was 1.57% (inactive). With `COc1ccc(/C=N/NC(=O)c2ccc3c(c2)OCCO3)c(OC)c1` the max response, negative = inhibition was -64.3% (active). With `Cc1ccc(OCC(=O)Oc2ccccc2[N+](=O)[O-])cc1` the max response, negative = inhibition was 0.0069% (inactive). With `Cc1ccccc1-c1n[nH]c(=S)n1/N=C/c1ccc(-c2ccccc2Br)o1` the max response, negative = inhibition was -16.9% (inactive). `CCCN(CC1COc2ccccc2O1)C(=S)Nc1ccc(C)cc1` (stereo unspecified) was tested, and the max response, negative = inhibition was -53.1% (active). In the case of `CC(C)Cc1ccc(-c2cc3nc(NCc4cccc(Cl)c4)ccn3n2)cc1`, the max response, negative = inhibition is reported as 16.3% (inactive). For `CC1(C(=O)NS(=O)(=O)c2ccccc2)CCN1C(=O)c1ccccc1` (stereo unspecified), the max response, negative = inhibition was 10.2% (inactive).
